mHTT CaM bind – mHTT-calmodulin interaction abrogation; P42858; inhibition, % at 15 µM; AID 1671202; AlphaScreen His-mHTT/GST-CaM binding, luminescence; actives 3.6% (n = 190,000);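 further: 0% = both proteins with DMSO and 100% = one protein alone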
Pf apPOL block – Pf-apPOL DNA polymerase inhibition; Recombinant Pf-apPOL, molecular beacon fluorescence, 1.5 h; inhibition, % at 10 µM; actives 0.25% (n = 210,000); AID 1794808
Active calls of the source: *; / = not tested or not shown. Hits are enriched below; roughly 3.6% of the tested compounds scored in any of these assays. No stated cut-off is given here; in the data, active means inhibition above about 50%; inactive means the rest.

SMILES	mHTT CaM bind	Pf apPOL block
O=C1C2=C(Nc3ccccc3SC2c2ccco2)c2ccccc21 (stereo not given)	69*	0
Cc1cc(C(C)c2cc(C)cc(C(C)(C)C)c2O)c(O)c(C(C)(C)C)c1	0	/
CC(C)Cc1nn2c(N)c(C=C3C=Nc4ccccc43)c(=O)nc2s1	11	-15
NNc1nc(N)c2c(n1)-c1ccccc1CC21CCCCC1	100*	-4
O=C1c2ccccc2-c2onc3c(Cl)cc(O)c1c23	53*	-1
Cc1ccc(NC(=O)C2c3ccccc3C(=O)N(C)C2c2c[nH]c3ccccc23)c(Cl)c1 (stereo not given)	87*	-6
Cn1nc(-c2ccccc2)cc1C(=O)NCCn1nc(-c2ccc(Cl)cc2)ccc1=O	-6	-8
CCc1ccc(C2=CC(c3ccc(OC)c(OC)c3)n3nnnc3N2)cc1 (stereo not given)	19	-7
COc1ccc(Nc2nc(-c3ccc(Cl)c(Cl)c3)cs2)cc1	40	-6
Brc1cccc(C2=CC(c3cccs3)n3nnnc3N2)c1 (stereo not given)	4	-3
CCn1c(N2CCC(C(=O)N3CCN(c4ccccc4F)CC3)CC2)cc(=O)n(C)c1=O	62*	0
COc1cccc(-c2nc(C3CCN(C(=O)c4cc5ccccc5[nH]4)CC3)no2)c1	8	-22
O=C(c1ccc(F)c(F)c1)N1CCC(CCOc2ccccc2F)CC1	-32	0
Fc1ccc(C2Oc3ccc(Cl)cc3C3CC(c4ccco4)=NN32)cc1F (stereo not given)	82*	-17
CCC1CCCCN1CCCNC(=O)CN1N=C(c2ccc(Cl)cc2)CCC1=O (stereo not given)	0	-33
CC(=O)Nc1cccc(N2CC(C(=O)Nc3ccccc3)CC2=O)c1 (stereo not given)	-4	-2
c1cc(CN2CCCC(c3n[nH]c(C4CC4)n3)C2)ccn1 (stereo not given)	-5	-2
Cc1ccc(-c2c(C(=O)NCc3ccccn3)oc(=O)c3ccccc23)cc1	3	-4
O=C(c1csc(-c2ccncc2)n1)N1CCC(N2CCCCC2)CC1	-11	-2
CCCCCc1c2c(C)c(C(=O)OCC)nc-2cc2n1C(C)C(C)=C2C (stereo not given)	7	/
Cc1cccc(-c2nc(COc3ccc(F)cc3)no2)c1	-31	-4
Cc1ccccc1N1C(=O)NC(=O)/C(=C\c2cn(CC(=O)N3CCOCC3)c3ccccc23)C1=O	25	-11
O=C(NCCCN1CCCC1)c1ccc(N2CCNC(c3ccccc3)C2)nc1 (stereo not given)	56*	-3
O=C(c1cc2cc(Cl)ccc2[nH]1)N1CCC(c2noc(-c3ccccc3)n2)CC1	83*	8
Cc1ccc(C(CC(=O)NC(C)(C)C)c2ccccc2)c(O)c1 (stereo not given)	27	-12
SMILES	mHTT CaM bind	Pf apPOL block
Cn1nnc2c(N3CCN(C(=O)C4c5ccccc5Oc5ccccc54)CC3)ncnc21	58*	-1
COc1ccc(Cl)cc1NC(=O)CSC1=C(C#N)C(c2ccco2)C(C(N)=O)=C(C)N1 (stereo not given)	54*	-8
COc1ccc(N2CCN(CC(O)COc3ccc(Cl)c(C)c3)CC2)cc1 (stereo not given)	83*	-1
Clc1ccc(CN2CCCN(Cc3ccc(Cl)cc3)C2c2cccnc2)cc1	/	2
OC(C#CC(O)(c1ccccc1)c1ccccc1)(c1ccccc1)c1ccccc1	/	-12
COc1ccc(C2=NN3C(C2)c2cccc(OC)c2OC32CCCCC2)cc1OC (stereo not given)	52*	-10
O=C(Cn1c(-c2ccccn2)nc2ccccc21)NCc1ccc2c(c1)OCO2	-12	-8
COc1ccccc1NCC(O)CC1C(C)=C(C)c2ccccc21 (stereo not given)	63*	1
Cc1cc(O)c(C(C)C)cc1NS(=O)(=O)c1cccc([N+](=O)[O-])c1	11	-9
CC1=NN(C(=O)c2cccc(O)c2)C(O)(c2ccc(Br)cc2)C1 (stereo not given)	42	0
CC(C)c1ccc(N=Cc2c[nH]c3ccccc23)cc1	2	-1
CCC(=O)N1CCc2c(c(C(=O)NCc3ccc(Cl)cc3)nn2C)C1	81*	-8
O=C(CCn1ccc(=O)[nH]c1=O)N1CCN(Cc2nc(-c3ccccc3)cs2)CC1	-1	-13
Cc1ccc(C(=O)N2CCCC2COc2ccc(C(=O)N3CCOCC3)cc2)cc1 (stereo not given)	4	-3
CC(C)C[C@@H](CN=[N+]=[N-])N1CCN(CCc2ccccc2)CCC1=O	71*	-6
O=C(Cc1cccs1)N1CCC(c2cnn(-c3cccc(F)c3)c2)CC1	-11	-3
COc1ccc(C2C=C(c3ccc(Br)s3)Nc3ncnn32)cc1OC (stereo not given)	57*	-6
CC1=Nc2cc(C(=O)NCCN3CCOCC3)ccc2Sc2ccc(Cl)cc21	39	-20
CCOc1ccccc1C(=O)N1CCC2(CC1)NC(=O)c1ccccc1N2CC	-6	-5
O=C(Nc1nc(-c2ccccn2)cs1)c1ccc(Oc2ccccc2)cc1	94*	-5
CC(=O)Nc1ccc(-c2noc(C3CCCN(C(=O)C4CCCCC4)C3)n2)cc1 (stereo not given)	0	-1
COc1ccccc1/C=C1\C(=O)Nc2ccc(Cl)cc21	24	-1
Cc1cccc(C(=O)Nc2ccc(F)cc2)c1	-1	-4
Cc1cccc(-n2nc3c(c2NC(=O)c2ccc(Br)o2)CSC3)c1	64*	-10
c1ccc(C2=NC(c3ccccc3)(c3ccccc3)c3ccccc3N2)cc1	61*	/
SMILES	mHTT CaM bind	Pf apPOL block
CSc1cc(-c2cccs2)[nH]c(=O)c1C#N	/	-4
CC(C)NC(=O)CC(=O)NN=C1CCCC1	-11	/
COc1ccc(N2C=C(C#N)S(=O)(=O)c3ccc(Cl)cc32)c(C)c1	-6	-4
CC1(c2ccccc2)CC(C)(C)N(C(=O)C(F)(F)F)c2ccccc21 (stereo not given)	-31	8
CCc1noc(C2CCCCN2C(=O)c2cnccn2)n1 (stereo not given)	-1	0
O=C(Nc1ccc(F)cc1)c1ccc(Cn2cncn2)cc1	-4	-1
NC(N)=Nc1nc(-c2ccccc2)c2ccccc2n1	73*	-2
CCCNC(=O)C1CCN(c2nc3ccc(-c4cccs4)nc3s2)CC1	9	0
c1ccc(C2=NN3C(C2)c2ccccc2OC32CCCC2)cc1 (stereo not given)	51*	29
OC(COc1ccc(C23CC4CC(CC(C4)C2)C3)cc1)CN1CCOCC1 (stereo not given)	6	4
COCCC1CCN(C(=O)CN(C)C(=O)c2ccncc2)CC1	-2	-3
Cn1c(/C(C#N)=C/c2ccc([N+](=O)[O-])cc2)nc2ccccc21	13	-2
CCOc1ccc2nc(N3CCN(C(C)=O)CC3)sc2c1	-3	-2
COc1ccc(NC(=O)C2CN(S(=O)(=O)C3CC3)CC23CCCCC3)cc1 (stereo not given)	58*	9
CN(Cc1ccncc1)C(=O)NC(C)(C)C	3	-3
CCc1ccc(N(CC)C(=O)c2ccc3[nH]c4c(c3c2)CN(C(C)=O)CC4)cc1	68*	-2
CCNS(=O)(=O)c1cc(-c2nn(C)c(=O)c3ccccc23)ccc1C	1	19

Compound activity from PubChem BioAssay.
